According to PubChem BioAssay (NCI):
This is part of a sample that, as a whole, favours compounds with a hit. Of some 83,000 tested, about 20% had one in any assay.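 In brief: 96-well plates, 48 h treatment, single concentration, percent growth endpoint.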 Active and inactive are the calls of the source. The calls were made as follows: active = growth percent below 10; inactive = the rest.

Legend:
Test in all cases: NCI-60 one-dose screen, 48 h (100 = growth as untreated, 0 = no growth, -100 = all killed)
[1] = test system: NCI-H522 lung; conditions: 10 µM unless noted
[2] = test system: A549/ATCC NSCLC; conditions: 10 µM unless noted
[3] = test system: COLO 205 colon; conditions: 10 µM
[4] = test system: HT29 colon; conditions: 10 µM unless noted
[5] = test system: SNB-75 CNS; conditions: 10 µM unless noted
[6] = test system: PC-3 prostate; conditions: 10 µM unless noted
[7] = test system: EKVX NSCLC; conditions: 10 µM unless noted
[8] = test system: TK-10 renal; conditions: 10 µM unless noted
[9] = test system: CAKI-1 renal; conditions: 10 µM unless noted
[10] = test system: A498 renal; conditions: 10 µM unless noted
[11] = test system: SR leukemia; conditions: 10 µM
[12] = test system: RPMI-8226 leukemia; conditions: 10 µM unless noted
[13] = test system: OVCAR-4 ovarian; conditions: 10 µM unless noted
[14] = test system: SK-OV-3 ovarian; conditions: 10 µM unless noted
[15] = test system: HS 578T breast; conditions: 10 µM unless noted
[16] = test system: HCT-116 colon; conditions: 10 µM unless noted
[17] = test system: SN12C renal; conditions: 10 µM unless noted
[18] = test system: BT-549 breast; conditions: 10 µM

Measured: growth

COc1ccc(OC)c(/C=C(/C)[N+](=O)[O-])c1
active: [1] -78.1% | [3] -38.9% | [4] -29% | [8] -19.1% | [9] 6.25% | [11] -7.63% | [12] -21.9% | [16] -91.4%
inactive: [2] 75.8% | [5] 77.2% | [6] 52.6% | [7] 83.9% | [10] 110% | [13] 64.4% | [14] 125% | [15] 70.6%

CCN(CC)CCOc1c(C(C)C)cccc1C(C)C
inactive: [1] 93.3% | [2] 89.5% | [4] 95.4% | [5] 84.8% | [6] 101% | [7] 96.5% | [17] 105% | [9] 89.8% | [10] 82.1% | [12] 103% | [13] 99.3% | [14] 112% | [15] 110% | [18] 123% | [16] 95.2%
active: [11] -1.29%

COC1=CC(=O)OC(CCc2ccc3c(c2)OCO3)C1 (stereo not drawn)
inactive: [1] 76.9% | [3] 108% | [4] 97.1% | [5] 96.3% | [7] 122% | [17] 107% | [8] 102% | [9] 120% | [10] 101% | [11] 122% | [12] 107% | [13] 106% | [14] 112% | [15] 109% | [16] 106%

O=[N+]([O-])c1ccc(F)c([N+](=O)[O-])c1F
inactive: [1] 95.3% | [2] 96% | [3] 115% | [4] 103% | [5] 116% | [7] 100% | [17] 103% | [8] 99.9% | [9] 103% | [10] 93.7% | [12] 93.5% | [13] 116% | [14] 105% | [15] 103%
active: [11] 8.94%

COc1cc(/C=C\c2cc(OC)c(OC)c(OC)c2)cc(N/C=C\C(=O)c2ccc(OC(F)(F)F)cc2)c1OC
active: [1] -54.8% | [3] 3.12% | [4] -36.6% | [5] -8.84% | [10] -1.24% | [11] 4.84% | [16] 8.14%
inactive: [2] 19.4% | [6] 42.6% | [9] 45.5% | [12] 11.8% | [13] 57.4% | [14] 19.9% | [18] 44.8%

O=C1NC(=O)C(O)(C2(O)C(=O)NC(=O)NC2=O)C(=O)N1
inactive: [1] 94.3% | [3] 79.9% | [4] 104% | [5] 94% | [6] 89.2% | [7] 110% | [17] 92.3% | [8] 118% | [9] 104% | [10] 89.1% | [11] 95.1% | [12] 75.6% | [13] 108% | [14] 111% | [15] 99% | [16] 97%

CC(C)Nc1ccc(Nc2ccccc2)cc1
active: [4] 7.96% | [6] 9.1% | [16] 9.97%
inactive: [1] 40.8% | [2] 24.1% | [5] 29.8% | [7] 29.4% | [17] 19.8% | [8] 45.2% | [9] 41.6% | [10] 65.9% | [11] 51.2% | [12] 11.5% | [13] 28.3% | [14] 27.7% | [18] 22.8%

CC(/C=N/N=C(N)N)=N\N=C(N)N
inactive: [1] 61.5% | [3] 55.4% | [4] 65.9% | [5] 63.7% | [7] 89.8% | [17] 74.2% | [8] 62% | [10] 83.9% | [11] 70.1% | [12] 74.3% | [13] 66.3% | [14] 84.9% | [15] 69.3% | [16] 49%

CCOc1cc(C=C(C#N)C#N)cc(Br)c1O
inactive: [1] 100% | [2] 102% | [3] 103% | [4] 92.5% | [6] 98.4% | [7] 104% | [17] 106% | [8] 102% | [9] 92.7% | [11] 93.4% | [12] 105% | [13] 103% | [18] 99.1% | [16] 99.2%

CNC(=O)Oc1cccc(N(C)C)c1
inactive: [1] 89.1% | [2] 93% | [4] 106% | [5] 97.5% | [6] 97.2% | [17] 94.6% | [8] 108% | [9] 91.6% | [10] 104% | [11] 103% | [12] 101% | [13] 106% | [14] 99.7% | [15] 108% | [18] 94.1% | [16] 113%

O=C(O)CC(Br)C(=O)CBr (stereo not drawn)
inactive: [2] 99.9% | [3] 109% | [5] 93.5% | [6] 98.7% | [17] 107% | [8] 98.9% | [11] 113% | [12] 103% | [13] 97.2% | [14] 106% | [15] 104%
